Screening results deposited in PubChem BioAssay by National Center for Advancing Translational Sciences (NCATS).
ELG1 DNA repair – inhibitors of ELG1-dependent DNA repair in HEK293T cells. HEK293T ELG1-luciferase reporter, luminescence, 16 h; DNA damage induced by 5-fluorouridine. Potency, µM (series often up to 46.1 µM), usual class: inhibitors. hit rate 2.3% among 330,000; also: nearly all actives have a fitted effect of over 55% in size
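5-Fluorouridine DNA damage + compound/DMSO, 2,000 cells/well, 16 h, 37 °C/5% CO2. ONE-Glo, 30 min RT, luminescence. Readout = decrease in reporter signal.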
ALOX12 inh – blocks human arachidonate 12S-lipoxygenase | P18054 | purified 12hLO, xylenol orange hydroperoxide absorbance | Potency, µM (highest dose often 108 µM), most hits filed as inhibitors | hit rate 1.1% among 580,000 | AID 1671190
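Purified human 12hLO (150 nM final) in 25 mM Hepes, 0.01% Triton X-100, pH 7.0 was preincubated 15 min at room temperature with compound. Then 40 uM arachidonic acid was added, 30 min. Hydroperoxide was read by Fe-XO absorbance ratio 573/405 nm.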
DT40 TDP1 no CPT – qHTS for Inhibitors of human tyrosyl-DNA phosphodiesterase 1 (TDP1): qHTS in cells in absence of CPT | DT40 Tdp1-/- hTDP1 cells, no CPT, ATP luminescence, 48 h | hit rate 15% among 420,000 | Potency, µM (titrated, usually from 46.2 µM), hits mostly inhibitors; also: nearly all actives have a fitted effect of over 55% in size
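Luminescent ATP content (CellTiter-Glo) served as the growth readout. Knockout chicken DT40 cells expressing human TDP1 were exposed to compounds without camptothecin for a minimum 48 hr at 37 °C.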
RORgamma inh – ROR gamma (mouse) transcription inhibition | Drosophila S2 Gal4-RORgamma UAS-luciferase reporter, 20 h | Potency, µM (doses to about 53.6 µM), actives largely listed as inhibitors | hit rate 5.4% among 310,000; also: nearly all actives have a fitted effect of over 60% in size
Target sequence (P51450 whole entry, looked up, the tested form may be a part): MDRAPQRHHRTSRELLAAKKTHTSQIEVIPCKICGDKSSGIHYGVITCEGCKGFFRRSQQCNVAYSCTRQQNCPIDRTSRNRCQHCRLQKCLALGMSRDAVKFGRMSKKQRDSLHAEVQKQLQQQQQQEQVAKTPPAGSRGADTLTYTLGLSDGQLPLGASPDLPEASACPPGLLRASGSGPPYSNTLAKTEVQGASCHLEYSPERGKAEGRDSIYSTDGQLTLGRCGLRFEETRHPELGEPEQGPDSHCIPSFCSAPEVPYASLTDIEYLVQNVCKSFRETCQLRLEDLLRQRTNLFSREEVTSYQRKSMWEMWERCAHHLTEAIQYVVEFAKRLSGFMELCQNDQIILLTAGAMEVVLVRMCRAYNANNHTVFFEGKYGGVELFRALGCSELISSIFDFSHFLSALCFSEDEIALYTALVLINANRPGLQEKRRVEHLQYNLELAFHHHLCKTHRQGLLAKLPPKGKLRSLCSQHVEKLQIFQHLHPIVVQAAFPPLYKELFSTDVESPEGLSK
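Read-out: Photinus luciferase luminescence; inhibitors lower reporter signal. Insect Schneider cells with Gal4-ROR gamma fusion under metallothionein promoter, UAS reporter; 700 uM final copper sulfate induction, 20 hr, ambient temperature.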
VP16 counter – Gal4-VP16 reporter inhibition counter-screen; Drosophila S2 Gal4-VP16 UAS-luciferase, luminescence, 20 h; Potency, µM (titrated, usually from 53.6 µM), hits mostly inhibitors; hit rate 3.5% among 310,000;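 also: Gal4-VP16 expression switched on by copper sulfate through the metallothionein promoter; nearly all actives have a fitted effect of over 50% in size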
DT40 TDP1 CPT – DT40-hTDP1 cell growth loss with CPT; chicken DT40 Tdp1-/-;hTDP1 cells + 20 nM CPT, ATP luminescence, 48 h; hit rate 12% among 420,000; Potency, µM (titrated, usually from 46.2 µM), most hits filed as inhibitors; also: nearly all actives have a fitted effect of over 55% in size
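Chicken DT40 Tdp1-/- cells complemented with human TDP1, 400 cells/well, exposed to compounds plus 20 nM camptothecin for at least 48 h at 37 C; viability read as ATP content by CellTiter-Glo luminescence.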
Numbers stand for hits; 0 = inactive; ? = inconclusive; - = no result given; [ ] = another dose, or the depositor's remark. In the library only some 15% were active in any assay of this set; here they are far more common. Calls follow the shape of the dose curve; as a rule, active = well fitted curve in the direction sought with a large enough effect; inconclusive = small, poorly fitted or top-dose-only effect, or another doubt; inactive = no such curve, though single readings can be large; an effect the other way counts as inactive or inconclusive.

SMILES	ELG1 DNA repair	ALOX12 inh	DT40 TDP1 no CPT	RORgamma inh	VP16 counter	DT40 TDP1 CPT
O=C(CN1CCC(c2nc3ccccc3s2)CC1)NCc1cccs1	9.2µM	0	18µM	0	0	?
COC(=O)C1=CN(Cc2ccc(C)cc2)C=C(C(=O)OC)C1c1ccc(F)c(F)c1	0	-	23µM	?	0	?
CCOc1cc(C(=O)N=c2sccn2C)cc(Br)c1OC	?	?	18µM	0	0	18µM
CCCCc1cc(=O)oc2c(C)c(OC(C)C(=O)NCc3cccnc3)ccc12 (centres undefined)	-	0	-	-	-	-
O=C(Nc1ccccc1N1CCCCC1)c1cccc(Cl)c1	0	0	?	0	0	?
CCc1ccc(S(=O)(=O)c2nnn(-c3ccc(F)cc3)c2N)cc1	-	0	16.4µM	-	-	23.1µM
COc1ccc(CCN2C(=O)CN(C3CCCCCC3)C(=O)C2c2ccc(C)cc2)cc1OC (centres undefined)	-	?	23µM	-	-	?
Cc1ccc(S(=O)(=O)NCc2ccccc2)cc1C(=O)N1CCCC(C(F)(F)F)C1 (centres undefined)	0	0	18µM	-	-	?
Cc1cccc(OCCN(C)Cc2cc(=O)oc3c(C)c(O)ccc23)c1	-	0	-	-	-	-
NC(=O)CC(NC(=O)c1ccccc1)c1ccc(NC2CCCC2)c([N+](=O)[O-])c1 (centres undefined)	?	?	18µM	0	0	4.6µM
Cc1noc(C)c1S(=O)(=O)N1CCC(C(=O)N2CCN(c3ccccc3)CC2)CC1	-	0	?	-	-	0
Cc1cc(=S)n2ccccc2n1	-	0	-	-	-	-
CC(C)(C)C(=O)Cn1c(=N)n(Cc2ccccc2)c2ccccc21	0	?	14.6µM	?	0	20.6µM
Cn1c(C(=O)N2CCCC(C(=O)NCCc3ccccc3)C2)cc2sccc21 (centres undefined)	?	0	5.8µM	0	?	5.8µM
Cc1ccc(SCCN2CCN(CC(C)C)CCC2=O)cc1	?	0	?	0	0	?
CCc1cccc(NC(=O)CN2C(=O)NC3(CCC(C)CC3)C2=O)c1 (centres undefined)	-	0	-	-	-	-
CCNC(=O)C1(C)CCN1CCS(=O)(=O)c1ccc(C)cc1 (centres undefined)	-	0	0	-	-	0
CC(C)C(=O)N1CCN(c2ccc(NC(=S)NC(=O)c3cc4ccccc4o3)cc2)CC1	?	0	0	5.01µM	?	?
COC(=O)c1cccc(NC(=O)c2ccc3c(c2)CCC3)c1	-	0	-	-	-	-
C[C@H]1[C@@H]2[C@@H](O)C([C@H](C)C(=O)NCc3ccco3)CC[C@@]2(C)CC[C@@H]1NC(=O)c1ccccn1 (some centres undefined)	-	0	-	-	-	-
Cc1cc(N2CCC(C)CC2)nc2ccc(NC(=O)CCC(=O)N3CCN(c4cccc(C(F)(F)F)c4)CC3)cc12	-	0	2.3µM	-	-	3.3µM
CCOc1ccc(-c2nnc(NC(=O)C3CCCC3)o2)cc1	?	0	?	8.9µM	?	?
O=C(NC(=S)NCC1CCCO1)c1cccs1 (centres undefined)	?	0	0	14µM	?	0
CCc1ccc2[nH]cc(S(=O)(=O)c3ccc(C(C)C)cc3)c(=O)c2c1	-	0	?	-	-	?
O=C(c1cccc(Cl)c1)c1nn(-c2ccccc2)c(=O)cc1C(F)(F)F	?	?	?	?	0	16µM
SMILES	ELG1 DNA repair	ALOX12 inh	DT40 TDP1 no CPT	RORgamma inh	VP16 counter	DT40 TDP1 CPT
C[C@H](NC(=O)c1nc[nH]c1C(=O)N[C@@H](Cc1ccccc1)C(=O)OCc1ccccc1)C(=O)OCc1ccccc1	0	0	23.1µM	11.2µM	?	?
O=C(Nc1cccnc1)Nc1ccc(F)c(Cl)c1	0	0	?	0	0	0
COc1ccc(C2=Nc3ccc(F)cc3NC(c3cccc(C(F)(F)F)c3)=N2)cc1	-	0	?	-	-	23µM
Nc1c(C(=O)Nc2ccc3c(c2)OCCO3)nnn1Cc1ccc(Cl)cc1	?	0	0	-	-	0
Cc1cc(C)nc(SCC(N)=O)n1	0	0	?	0	0	0
O=C(c1cccc(Br)c1)N1CCC(n2c(=O)[nH]c3ccccc32)CC1	-	0	-	-	-	-
